Among all 300,000 compounds or so, about 3,200 (1.1%) were called active. This is one part of a sample in which actives are shown more often than they occur. Unmarked numbers belong to inactive results. Cut-off read from the data, not from the text of the source: active = inhibition above about 75%; inconclusive = no clear call, values can overlap the other calls; inactive = below that; tested in HMLE shEcad cells.

The experiment in a line: growth suppression of cancer stem-like cells – cell-based, luminescence, primary screen (AID 2717). The note with it: cancer stem cell-like cells viability, at 7.5 µM, stronger effect = higher value.
For the molecule `CCCCn1c(CN2CCN(CCO)CC2)nc2ccccc21`, the inhibition is -13.9%.

Take `CC(=O)Nc1ccc(/C=C/C(=O)c2ccccc2)cc1`: the inhibition is 2.62%.

Take `Cc1ccc(C)c(NC(=S)NNC(=S)Nc2ccc(C(C)C)cc2)c1`: the inhibition is 102% (active).

On to `CC1(C)C=C2[C@H]3CC[C@@H]4[C@@]5(C)CCC(=O)C(C)(C)[C@@H]5CC[C@@]4(C)[C@]3(C)CC[C@@]2(C(=O)O)CC1`, for which the inhibition was 107% (active).

`CC(=O)Nc1cccc(Nc2nc(-c3cccs3)nc3ccccc23)c1`: the inhibition was 33.9%.

For the molecule `N#Cc1nc(-c2ccc(OCc3ccccc3)cc2)oc1NCCCN1CCOCC1`, the inhibition was 86.3% (active).

With `Cc1nnc(N/N=C/c2ccccn2)[nH]c1=O`, the inhibition is 121% (active).

For the molecule `O=C(Nc1cccc(S(=O)(=O)N2CCCC2)c1)c1cncc(Br)c1`, the inhibition was -1.23%.

With `COc1cccc(CNC(=O)CCCC(=O)Nc2cccc([N+](=O)[O-])c2)c1`, the inhibition was -9.18%.

In the case of `CCn1nccc1C(=O)Nc1ccc(Cl)c(Cl)c1`, the inhibition was 6.24%.

On to `CN(Cc1ccccc1)C(=O)COC(=O)/C=C/c1ccc2c(c1)OCO2`, for which the inhibition is -12%.

Regarding `Oc1c(CN2CCN(c3ccc(F)cc3)CC2)cc(Cl)c2cccnc12`, the inhibition is 138% (active).

For the molecule `CCOc1ccccc1NC(=O)CCc1ccc(C)o1`, the inhibition is 0.408%.

As for `COc1ccc(C(=O)NCc2ccccc2C)cc1S(=O)(=O)NC1CCCC1`, the inhibition is 0.604%.

Regarding `COc1cccc(NC(=O)CSc2nnc(C3CCCCC3)n2N)c1`, the inhibition is -6.52%.

As to `Cc1nnc(N/N=C/C2CC=CCC2)[nH]c1=O` (configuration not stated), the inhibition is 9.52%.

For the molecule `CCCNC(=O)c1c(N)n(-c2ccc(S(N)(=O)=O)cc2)c2nc3ccccc3nc12`, the inhibition was 0.593%.

As for `COc1ccc(NC(=O)Nc2ccc3c(c2)C(=O)N([C@H](C)CO)C[C@H](C)[C@@H](CN(C)C(=O)Nc2ccc4c(c2)OCO4)O3)cc1`, the inhibition was -11%.

`N#Cc1ccc(CN2CCN(CC(=O)Nc3ccccc3C(=O)NC3CC3)CC2)cc1`: the inhibition is -9.82%.

As for `CC(=O)N(C1=C(Cl)C(=O)c2ccccc2C1=O)c1ccc(C(=O)O)cc1`, the inhibition was 102% (active).

As to `O=C1CCC/C=C/C[C@@H](CC(=O)N(CCO)Cc2ccccc2)C(=O)NC[C@H](c2ccccc2)O1`, the inhibition was -5.63%.

Turning to `COc1ccc(/C=C/C(=O)OCC(=O)NC2CCCCCC2)cc1OC`, the inhibition is -6.85%.

As for `COc1ccc(C2=NN(c3nc4ccccc4s3)C(=O)C2)cc1`, the inhibition was 81.2% (active).

On to `Cc1ccc(NS(=O)(=O)c2ccc(C(C)C)cc2)cc1S(=O)(=O)N1CCOCC1`, for which the inhibition is -16.7%.

Take `COc1cc(OC)cc(-c2c(-c3ccc(F)cc3)c3cc(-c4ccc5cc[nH]c5c4)ccc3n2C)c1`: the inhibition was 14.4%.

Regarding `COc1cc(NC(=O)COC(=O)c2ccc([N+](=O)[O-])s2)cc(OC)c1OC`, the inhibition is -12.6%.

For the molecule `Oc1ccccc1CN1CCN(C(c2ccccc2)c2ccccc2)CC1`, the inhibition is 28.7%.

With `Oc1ccccc1C1=NN(c2ccccc2)C(c2ccccc2)C1` (configuration not stated), the inhibition was 84.6% (active).

On to `C[C@@H](CN1CCC[C@H]1CN1C(N)=NC[C@@H]1Cc1ccccc1)N1C[C@@H](Cc2ccccc2)N(CCCC2CCCC2)C1=N`, for which the inhibition was 1.15%.

With `O=C(N/N=C/c1cccc([N+](=O)[O-])c1)c1ccncc1`, the inhibition is 0.983%.

Consider `Cc1[nH]n(-c2ccccc2)c(=O)c1/C=N/NC(=O)c1ccoc1C`, for which the inhibition was 35.2%.

For the molecule `N#CCc1ccc(OC(=O)c2cccnc2)cc1`, the inhibition was 9.72%.

Consider `CCC[C@H]1CCCC/C=C\CCCC(=O)OCCN1C(=O)OC(C)(C)C`, for which the inhibition was -20.7%.

Consider `Cn1cncc1C#Cc1c(-c2ccsc2)sc2ccccc12`, for which the inhibition was 107% (active).

Take `CC1CCCCN1CCCNc1ccc(C(CC(N)=O)NC(=O)c2ccccc2)cc1[N+](=O)[O-]` (configuration not stated): the inhibition is 6.07%.

As to `COc1ccc(N2CCN(C(CNS(=O)(=O)c3ccc(C)cc3)c3ccccc3)CC2)cc1` (configuration not stated), the inhibition is 20.2%.

With `COc1ccc(OC)c(NC(=O)COC(=O)Cc2ccsc2)c1`, the inhibition was -8.27%.

Regarding `CCCc1cc(=O)[nH]c(SCC(=O)Nc2ccc(C(=O)Nc3ccccc3OC)cc2)n1`, the inhibition is -1.96%.

In the case of `CCOC(=O)c1c(-c2ccccc2)oc2ccc(OCC(N)=O)cc12`, the inhibition is -4.93%.

Turning to `O=S(=O)(Nc1ccc(OC(F)(F)F)cc1)c1cccc2nonc12`, the inhibition is -7.85%.

Consider `CCOC(=O)CSC1=C(C#N)C(c2ccco2)C(C(=O)OCc2ccccc2)=C(C)N1` (configuration not stated), for which the inhibition is -3.25%.

Take `CC(NC(=O)c1ccc(N2CCNCC2)c([N+](=O)[O-])c1)C12CC3CC(CC(C3)C1)C2` (configuration not stated): the inhibition was 86.5% (active).

In the case of `COc1ccc(-c2nc3cnccn3c2NC2CCCCC2)cc1-c1cccc(Cl)c1`, the inhibition was 105% (active).

On to `CC(NS(=O)(=O)c1ccc(Br)cc1)C(=O)NCC1CCCO1` (configuration not stated), for which the inhibition was -4.45%.

For the molecule `CCC1CCCCN1C(=S)NC(=O)c1ccco1` (configuration not stated), the inhibition was 7.21%.

Take `COc1ccc(-c2nc3cnccn3c2NC(C)(C)CC(C)(C)C)cc1O`: the inhibition was 0.145%.

As to `CCCCCCSc1ccc(-c2nc3ccc(Cl)cn3c2NCc2ccccc2)cc1`, the inhibition was 61.1%.

Regarding `C[C@H](CO)N1C[C@H](C)[C@@H](CN(C)S(=O)(=O)c2ccc(F)cc2)Oc2c(NC(=O)Nc3ccccc3)cccc2C1=O`, the inhibition is -11.6%.

For `Cn1c(CC(=O)NNC(=O)c2ccccc2F)nc2ccccc21`, the inhibition was -2.01%.

As for `COc1ccc(/C=C/C(=O)c2ccc(NS(=O)(=O)c3ccc(C)cc3)cc2)cc1O`, the inhibition was 99.8% (active).

Consider `CCOC(=O)[C@H]1[C@H]2COc3ccc(OC)cc3[C@@H]2N2C(=O)c3ccc(F)cc3NC(=O)[C@@]12C`, for which the inhibition was 9.18%.

On to `Cc1ccccc1-c1cc(C(=O)NCc2cccs2)n(CC2CC(c3cccnc3)=NO2)n1` (configuration not stated), for which the inhibition was 10.1%.

`O=C(C[C@@H]1C/C=C\CCC(=O)OC[C@@H]2CCCN2C1=O)NCCO`: the inhibition is -0.206%.

Take `CCCCOC(=O)Cn1c(=N)n(CCN(CC)CC)c2ccccc21`: the inhibition was 0.539%.

Consider `CC(C)(C)c1ccc(C(=O)NCCn2c(N)c(C#N)c3nc4ccccc4nc32)cc1`, for which the inhibition was 35.6%.

Turning to `O=C(CN1C(=O)NC2(CCCC2)C1=O)Nc1cc(C(F)(F)F)ccc1N1CCOCC1`, the inhibition was -16.7%.

Take `Cc1cccc(C(=O)OCC(=O)NC(C)C2CC3CCC2C3)c1O` (configuration not stated): the inhibition is -4.77%.

Values taken from PubChem BioAssay AID2717 (Broad Institute, 2010).
